# Assay results from PubChem BioAssay (NCI).
# Compounds without any hit were thinned out: in the full panel of roughly 83,000, 20% have a hit.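 Results are percent growth after 48 hours of single-concentration exposure. 100 means growth as in untreated cells, lower positive values show inhibition; negative values down to -100 show cell death.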 Unmarked numbers belong to inactive results. Active and inactive are the calls of the source. Rule for the calls: active = growth percent below 10; inactive = the rest.
# Experiments:
# Experiment in all cases: NCI-60 one-dose screen, 48 h (100 = growth as untreated, 0 = no growth, -100 = all killed)
# Details in all cases: 10 µM unless noted
# [1] = tested on: NCI-H23 lung
# [2] = tested on: NCI-H226 lung
# [3] = tested on: NCI-H322M lung
# [4] = tested on: HOP-62 NSCLC
# [5] = tested on: NCI-H460 lung
# [6] = tested on: HOP-92 NSCLC
# [7] = tested on: NCI-H522 lung
# [8] = tested on: A549/ATCC NSCLC
# [9] = tested on: 786-0 renal
# [10] = tested on: COLO 205 colon
Compound,growth [1],growth [2],growth [3],growth [4],growth [5],growth [6],growth [7],growth [8],growth [9],growth [10]
C=CC(=O)N[C@@H](/C=C/C(=O)OCC)Cc1ccc(-c2cc(Cl)cc(Cl)c2)cc1,15.6%,10.8%,58.9%,36%,9.25% (active),14.8%,3.13% (active),11.6%,11.8%,6.63% (active)
Cc1cccc(-c2cn3ccnc3c(-c3ccc4ncn(Cc5ccccc5)c4c3)n2)c1,90.9%,98.8%,101%,90.3%,89.9%,71.3%,71.6%,85.1%,78.6%,88.6%
N/C(=N\C(N)=N\c1nc2ccccc2s1)c1cnccn1,19.8%,22.5%,25.1%,40.2%,11.8%,47%,22.4%,21.1%,23.4%,16.2%
CN1CCN(C(=O)[C@]23CCC(C)(C)C[C@H]2C2=CC[C@@H]4[C@@]5(C)C/C(=C/c6ccncc6)C(=O)C(C)(C)[C@@H]5CC[C@@]4(C)[C@]2(C)CC3)CC1,72.4%,68.7%,87.6%,83.1%,33.1%,41%,55.9%,43.8%,67.2%,41.9%
COc1ccccc1NS(=O)(=O)c1cccc(C(=O)Nc2ccc(Br)cc2)c1,35.9%,44.2%,53.1%,62.9%,47%,38.9%,46.7%,46%,59.5%,57.9%
CCCCCCCCO/N=C\c1c2c(O)c3c(O)c(C)c4c(c3c1O)C(=O)C(C)(O/C=C\C(OC)C(C)C(OC(C)=O)C(C)C(O)C(C)C(O)C(C)/C=C\C=C(\C)C(=O)N2)O4 (stereo not given),22.2%,28%,45.9%,36%,3.79% (active),-4.97% (active),5.64% (active),17.4%,27.9%,4.9% (active)
CC(=O)Nc1ccc(-c2ccc3c(c2)NC(=O)/C3=C\c2ccc[nH]2)cc1,52.5%,85.8%,64.5%,95.7%,50.1%,130%,59.3%,92.4%,99.3%,139%
CN1CCC(=C(c2ccccc2)c2ccccc2)C(c2ccccc2)C1 (stereo not given),88.1%,96.3%,96.7%,101%,103%,82.8%,85.2%,90.8%,95.1%,83%
COc1ccc(C/C(C)=C(/c2ccc(OCCCN(C)C)cc2)c2ccc(OC(C)=O)cc2)cc1,80.7%,98%,94.5%,83.2%,73.1%,64.5%,95.5%,74.3%,63.2%,50.1%
COCCCN1CC(O)=C(c2nc(-c3ccc(C)cc3)cs2)C1=N,96%,96.3%,97.3%,91.6%,153%,147%,106%,85.4%,94.8%,133%
C[C@@H](Nc1ncnc2ccc(-c3cnc(N)nc3)cc12)c1ccc(F)cc1,85.9%,89.1%,37.8%,57.7%,99.2%,49.6%,66.3%,74%,68.9%,112%
COc1ccc(C(=O)Cn2c(C(=O)c3ccccc3)nc3ccccc32)cc1,28.2%,38.5%,78.7%,40.6%,8.51% (active),54.7%,-28.1% (active),31.8%,43.6%,51%
CC(Sc1nc2sc3c(c2c(=O)n1-c1ccc(Cl)cc1)CCCC3)C(=O)Nc1nc(-c2ccc(Br)cc2)cs1 (stereo not given),95.3%,94.3%,95.8%,91.5%,104%,110%,82.1%,100%,92.6%,110%
CC1(C)CC[C@]2(C(=O)O)CC[C@]3(C)C(=CC[C@@H]4[C@@]5(C)Cc6c([nH]c7ccccc67)C(C)(C)[C@@H]5CC[C@]43C)[C@@H]2C1,32.8%,48.9%,27.3%,28.2%,16.7%,60.3%,31.5%,17.8%,37.7%,-15.5% (active)
N#Cc1c(NC(=O)NCc2ccccc2)sc2c1CCCC2,29%,29.5%,42.2%,40.2%,2.62% (active),42%,21.9%,28.5%,35.6%,10.1%
Cc1cc(C)c(S(=O)(=O)Oc2ccccc2[N+](=O)[O-])c(C)c1,32.9%,60%,52.6%,39.8%,8.64% (active),38.1%,-12.5% (active),31.2%,33%,22.9%
C[C@H]1[C@H]2[C@H]3CC[C@@H]4[C@@]5(C)CC[C@H](O)C(C)(C)[C@@H]5CC[C@@]4(C)[C@]3(C)CC[C@]23CO[C@]1(C)[C@@H](C(=O)/C=C\c1ccco1)C3,98.5%,99.7%,88.3%,104%,109%,65.4%,87.8%,104%,104%,-2.3% (active)
CC(=O)N1N=C(c2ccc(-n3ccc(C(F)(F)F)n3)c(F)c2)CC1c1ccc[nH]1 (stereo not given),100%,106%,110%,112%,103%,130%,77.2%,104%,102%,122%
C/C(=N\NC(=O)CSc1nc2ccccc2c(=O)n1CCc1ccc(S(N)(=O)=O)cc1)c1ccccn1,50.4%,43.4%,25.9%,25.2%,12.1%,67.5%,18.9%,21.1%,34.8%,8.47% (active)
COc1ccc(CNCCN2C(=O)c3ccc4c5c(ccc(c35)C2=O)C(=O)N(CCNCc2ccc(OC)c(OC)c2OC)C4=O)c(OC)c1OC,-42.8% (active),-13.7% (active),-1.94% (active),20%,-21.2% (active),5.62% (active),-78% (active),-39.9% (active),8.05% (active),-10.9% (active)
O=C1c2cccc3c(-c4ccc5c(c4)ncn5C4CCCCC4)ccc(c23)C(=O)N1CCO,78.6%,77%,91.8%,81.9%,94.1%,51.1%,73.7%,95.6%,95.4%,108%
N#CC1=C(N)Oc2c(cnn2-c2ccc([N+](=O)[O-])cc2[N+](=O)[O-])C1c1ccccc1 (stereo not given),104%,97%,97.7%,98.3%,103%,75.6%,95.3%,103%,114%,111%
Cc1cc2c(C(=O)NCC#N)cccc2n1-c1nc2c(c(NCc3ccccc3)n1)CCCC2,-41.8% (active),-69.3% (active),-19.5% (active),-16.9% (active),-35.7% (active),-63.4% (active),-24.9% (active),-38.9% (active),-56.8% (active),-51% (active)
Cc1ccc(-n2nc3c(c(C#N)c2=O)CC(c2ccccc2[N+](=O)[O-])C([N+](=O)[O-])=C3O)cc1 (stereo not given),93.2%,92.1%,88%,84.6%,95.4%,88.5%,89.4%,90.1%,82.7%,101%
COc1cc2oc(-c3cccc(C(=O)Nc4ccc5c(c4)OCO5)c3)cc(=O)c2c(O)c1OC,72.7%,78.5%,81%,60.4%,54.3%,73%,76%,74.9%,64.3%,94.8%
